# Source: PubChem BioAssay
# Only some compounds are listed: those with a hit (about 3% of all), similar ones and a draw of the others.
# PfHsp90 set2 = inhibits growth of yeast expressing Plasmodium falciparum Hsp90 | S. cerevisiae expressing PfHsp90, BacTiter-Glo ATP, 48 h; yeast lacking PDR1 and PDR3 efflux regulators | inhibition, % at 9.4 µM | hit rate 0.32% among 310,000 | AID 504621;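 active = every replicate shows inhibition above about 80%, whatever the replicate mean, limit read from the data; inconclusive = mean inhibition reaches the set limit but some replicate falls short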;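 also: 0% = DMSO neutral controls and 100% = 20 µM radicicol positive controls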
# Wnt act = Wnt/beta-catenin pathway activation; hit rate 1.2% among 300,000; Wnt/beta-catenin reporter cell assay, activator, plate reader; AID 743398; activation, % at 9.35 µM; in the data active = activation above about 30%, passing the limit was not always enough; inconclusive = no clear call, values can overlap the other calls;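 also: 0% = neutral control wells and 100% = positive control wells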
# MITF act = MITF TRPM1 promoter activation in melanoma cells | SK-MEL-5 TRPM1-promoter luciferase, 24 h; % of positive control, neutral wells = 0 | activation, % at 12.5 µM | hit rate 0.75% among 300,000 | AID 588334;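 active = mean activation of at least 80% with every replicate also reaching 80%; inconclusive = mean reaches 80% but some replicate falls short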;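 also: 0% = neutral control wells and 100% = parthenolide positive control wells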
# N-glyco inh = N-linked glycosylation inhibition | D54 ERlucT glycosylation luciferase reporter, 24 h; percent of 100 nM tunicamycin response | reporter increase, % at 12.5 µM | hit rate 0.23% among 360,000 | AID 588692;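 active = mean luciferase reporter signal, scaled so untreated is 0 and the glycosylation-blocking control 100, at or above a set limit in every replicate; inconclusive = mean reaches the limit but not every replicate does; inactive = mean below the limit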;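 also: luciferase carries N-glycosylation sites so blocking glycosylation raises the light; 0% = median of neutral control wells and 100% = median of 100 nM tunicamycin wells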
# esBAF inh = blocks esBAF chromatin remodeling in mouse ES cells; Bmi1-luciferase knock-in reporter, 24 h; 100% = twice the neutral-well signal; reporter increase, % at 12.5 µM; hit rate 2% among 350,000; in the data active = activation above about 40%; inconclusive = no clear call, values can overlap the other calls;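 also: 0% = median of the plate's neutral control wells and 100% = double that signal; a rise in the Bmi1 reporter signal indicates esBAF inhibition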
# Vif inh = blocks HIV Vif function; HEK293T cells, Vif self-association by quenched fluorescence, imaging, 24 h; inhibition, % at 7.49 µM; hit rate 0.35% among 340,000; AID 602346; in the data active = inhibition above about 50%, passing the limit was not always enough; inconclusive = no clear call, values can overlap the other calls; inactive = below about 31%
# Starred values were filed as active, the others as inactive; ? = inconclusive; nt = no result given.
SMILES,PfHsp90 set2,Wnt act,MITF act,N-glyco inh,esBAF inh,Vif inh
COC1CCC(OC2CC(C3(C)CCC4(CC(O)C(C)C(C(C)/C=C(\C)C(=O)C(C)CC(C)C(=O)O)O4)O3)OC3(OC(C4OC(O)(CO)C(C)CC4C)CC3C)C2C)OC1C (stereo not drawn),106*,-26,nt,-15,nt,-14
COC(=O)C1(C(=O)O)Cc2cc([N+](=O)[O-])ccc2N2CCCC21 (stereo not drawn),-7,0,1,0,-7,-12
O=C1NC(=O)N(c2ccccc2)C(=O)/C1=C\c1ccc([N+](=O)[O-])s1,nt,-1,nt,nt,nt,nt
COc1cccc(OCc2cc(C(=O)N3C[C@H]4C[C@@H](C3)c3cccc(=O)n3C4)no2)c1,-6,28,101*,-2,73*,7
COc1cc(OC)cc(C(=O)NC(=S)N2C[C@H]3C[C@H](C2)c2cccc(=O)n2C3)c1,-10,-1,3,4,5,-4
c1cc2c(cc1N1CCCCC1)CNCc1cnnn1-2,nt,-1,nt,1,-1,-8
O=C1c2ccccc2-c2cc3ccccc3cc21,9,46*,33,0,nt,-5
N[C@@H]1CC[C@@]2(O)[C@H]3Cc4ccc(O)c5c4[C@@]2(CCN3CC2CC2)C1O5 (stereo partly drawn),nt,-1,-5,-5,5,7
CCCCN=C[C@]12CCC(O)CC1(O)CCC1[C@@H]2CC[C@]2(C)[C@H](C3C=CC(=O)O3)CCC12O (stereo partly drawn),15,-13,-78,-17,7,-22
c1ccc2oc(-c3ccc4c(c3)CNCc3cnnn3-4)cc2c1,nt,3,nt,0,66*,11
COc1ccc2c(c1OC)C(=O)OC2C1c2cc3c(cc2CCN1C)OCO3 (stereo not drawn),-7,2,9,2,-1,9
COc1ccc(-c2cc(=NCCCCCC(=O)O)c3cc(C)ccc3o2)cc1,-9,-2,18,9,nt,2
COc1cc(C2c3cc4c(cc3CC3COC(=O)C32)OCO4)cc(OC)c1O (stereo not drawn),-17,-20,-58,?,nt,60*
CN1CC(C(=O)c2ccccc2)C(C(=O)c2ccccc2)C1 (stereo not drawn),0,2,nt,-2,57*,-2
COc1ccc(-c2cc(=NCC(=O)O)c3ccccc3o2)cc1,-5,nt,11,9,47*,-11
O=[N+]([O-])c1oc2ccc3ccccc3c2c1CCO,136*,0,-52,-9,nt,-9
COC(=O)C1=C(C(=O)OC)C2OC1c1cc3ccccc3cc12,132*,-5,-112,-21,nt,28
CN1CN(c2ccccc2)C2(CCN(CCCSc3ccccc3NC(=O)/C=C/c3ccccc3)CC2)C1=O,20,-6,-67,30*,nt,5
Cn1c(=O)oc(=O)c2ccccc21,nt,-2,-8,0,-5,-17
CCc1ccc(N2C(=O)NC(=O)/C(=C\C=C\c3ccco3)C2=O)cc1,7,9,-102,46*,-12,nt
Cc1cc(C(=O)N=Nc2c(O)n(C)c3ccccc23)c(C)o1,18,nt,87*,-5,36,21
Cc1cc(C)cc(N2C(=O)NC(=O)/C(=C\C=C\c3ccco3)C2=O)c1,2,10,-94,56*,2,nt
CCC(=O)N1[C@@H]2Cn3c(ccc(-c4ccc(F)cc4)c3=O)[C@H]1[C@@H](C(=O)OC)[C@@H]2CO,nt,nt,nt,nt,2,nt
COC(=O)C1=C(c2cccc(OCc3ccccc3)c2)C[C@@H]2CC[C@H]1N2C(=O)NCc1ccc(F)cc1,-9,-2,-8,-6,11,-3
O=c1oc2ccccc2c(O)c1[C@H]1c2ccc(O)cc2Oc2c1c(=O)oc1ccccc21,-11,9,0,2,1,10
c1ccc(CN2CCc3nc4ccccc4cc3C2)cc1,-1,19,nt,0,53*,-11
O=C(NCCN1CCC2(CC1)C(=O)NCN2c1ccccc1)c1cccc2c1-c1ccccc1C2=O,nt,2,nt,nt,nt,nt
Cc1ccc(S(=O)(=O)N2Cc3cnnn3-c3ccccc3C2C#N)cc1 (stereo not drawn),15,0,-8,2,-6,nt
C=CC1C[N+]2(C)CCC1CC2C(O)c1ccnc2ccccc12 (stereo not drawn),nt,0,nt,nt,nt,nt
